According to PubChem BioAssay AID1159580 (chemical genetic matrix, 2015):
Hit rate of the full screen: of about 5,500 compounds, about 2,000 (36%) were called active. Inconclusive results (about 18%) are left out. No stated cut-off is given here; in the data, active means normalized growth mostly below about 0.91 (no sharp cut-off); inconclusive means no clear call, values can overlap the other calls; inactive means mostly above about 0.92. Some of the results follow.

Test: chemical genetic growth profiling, strain panel (AID 1159580);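 further: tested at 20 µM; growth read once vehicle control cultures reached saturation at 30 °C; 1 = growth at the plate median or of vehicle wells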
Details: growth OD

Measured: normalized growth

CC(C)CC1NC(=O)CNC1=O (stereo not given)
inactive: S. cerevisiae deletion strains, locus YBR021W, strain FUR4, stronger effect = lower value 1.03 | S. cerevisiae deletion strains, locus YBR229C, strain ROT2, stronger effect = lower value 0.953 | S. cerevisiae deletion strains, locus YCL029C, strain bik1, stronger effect = lower value 0.965 | S. cerevisiae deletion strains, locus YDL035C, strain GPR1, stronger effect = lower value 0.992 | S. cerevisiae deletion strains, locus YDL074C, strain BRE1, stronger effect = lower value 1.04 | S. cerevisiae deletion strains, locus YDL101C, strain DUN1, stronger effect = lower value 0.974 | S. cerevisiae deletion strains, locus YDL185W, strain tfp1, stronger effect = lower value 0.963 | S. cerevisiae deletion strains, locus YDL192W, strain arf1, stronger effect = lower value 0.992 | S. cerevisiae deletion strains, locus YDR101C, strain arx1, stronger effect = lower value 1.01 | S. cerevisiae deletion strains, locus YDR150W, strain NUM1, stronger effect = lower value 0.984 | S. cerevisiae deletion strains, locus YDR162C, strain NBP2, stronger effect = lower value 0.937 | S. cerevisiae deletion strains, locus YDR318W, strain mcm21, stronger effect = lower value 0.98 | S. cerevisiae deletion strains, locus YDR388W, stronger effect = lower value 0.989 | S. cerevisiae deletion strains, locus YDR502C, strain sam2, stronger effect = lower value 0.987 | S. cerevisiae deletion strains, locus YEL061C, strain CIN8, stronger effect = lower value 0.989 | S. cerevisiae deletion strains, locus YER110C, stronger effect = lower value 0.976 | S. cerevisiae deletion strains, locus YER155C, strain BEM2, stronger effect = lower value 1.01 | S. cerevisiae deletion strains, locus YER167W, strain BCK2, stronger effect = lower value 1 | S. cerevisiae deletion strains, locus YGL078C, strain dbp3, stronger effect = lower value 0.978 | S. cerevisiae deletion strains, locus YGL086W, strain mad1, stronger effect = lower value 1.03 | S. cerevisiae deletion strains, locus YGL248W, strain PDE1, stronger effect = lower value 0.981 | S. cerevisiae deletion strains, locus YGR078C, strain PAC10, stronger effect = lower value 0.969 | S. cerevisiae deletion strains, locus YGR135W, strain pre9, stronger effect = lower value 0.966 | S. cerevisiae deletion strains, locus YGR252W, strain gcn5, stronger effect = lower value 0.958 | S. cerevisiae deletion strains, locus YHR030C, strain SLT2, stronger effect = lower value 1 | S. cerevisiae deletion strains, locus YHR079C, strain IRE1 (second series), stronger effect = lower value 1.01 | S. cerevisiae deletion strains, locus YHR094C, strain hxt1, stronger effect = lower value 0.972 | S. cerevisiae deletion strains, locus YHR129C, strain ARP1, stronger effect = lower value 0.997 | S. cerevisiae deletion strains, locus YHR200W, strain rpn10, stronger effect = lower value 0.971 | S. cerevisiae deletion strains, locus YIL066C, strain RNR3, stronger effect = lower value 0.981 | S. cerevisiae deletion strains, locus YIL073C, strain SPO22, stronger effect = lower value 0.986 | S. cerevisiae deletion strains, locus YIL125W, strain kgd1, stronger effect = lower value 0.987 | S. cerevisiae deletion strains, locus YIR030C, strain dcg1, stronger effect = lower value 0.995 | S. cerevisiae deletion strains, locus YJL095W, strain BCK1, stronger effect = lower value 0.964 | S. cerevisiae deletion strains, locus YJL134W, strain LCB3, stronger effect = lower value 0.992 | S. cerevisiae deletion strains, locus YJL168C, strain set2, stronger effect = lower value 0.991 | S. cerevisiae deletion strains, locus YJL187C, strain SWE1 (second series), stronger effect = lower value 0.969 | S. cerevisiae deletion strains, locus YJR043C, strain POL32, stronger effect = lower value 0.977 | S. cerevisiae deletion strains, locus YJR075W, strain HOC1, stronger effect = lower value 0.993 | S. cerevisiae deletion strains, locus YKL009W, strain mrt4, stronger effect = lower value 1.02 | S. cerevisiae deletion strains, locus YKL068W, stronger effect = lower value 0.985 | S. cerevisiae deletion strains, locus YKL085W, strain MDH1 (second series), stronger effect = lower value 1.02 | S. cerevisiae deletion strains, locus YKL085W, strain MDH1, stronger effect = lower value 1.02 | S. cerevisiae deletion strains, locus YKL190W, strain CNB1, stronger effect = lower value 0.981 | S. cerevisiae deletion strains, locus YKR001C, strain vps1, stronger effect = lower value 1.01 | S. cerevisiae deletion strains, locus YLR039C, strain RIC1, stronger effect = lower value 0.964 | S. cerevisiae deletion strains, locus YLR058C, strain SHM2, stronger effect = lower value 0.979 | S. cerevisiae deletion strains, locus YLR102C, strain apc9, stronger effect = lower value 0.993 | S. cerevisiae deletion strains, locus YLR262C, strain YPT6, stronger effect = lower value 0.938 | S. cerevisiae deletion strains, locus YLR268W, strain sec22, stronger effect = lower value 1.01 | S. cerevisiae deletion strains, locus YLR330W, strain CHS5, stronger effect = lower value 1 | S. cerevisiae deletion strains, locus YLR342W, strain FKS1 (second series), stronger effect = lower value 1.05 | S. cerevisiae deletion strains, locus YLR371W, strain rom2, stronger effect = lower value 0.98 | S. cerevisiae deletion strains, locus YLR418C, strain cdc73, stronger effect = lower value 0.974 | S. cerevisiae deletion strains, locus YML016C, strain PPZ1, stronger effect = lower value 0.99 | S. cerevisiae deletion strains, locus YML032C, strain rad52, stronger effect = lower value 0.959 | S. cerevisiae deletion strains, locus YML124C, strain tub3, stronger effect = lower value 0.982 | S. cerevisiae deletion strains, locus YMR078C, strain ctf18, stronger effect = lower value 0.964 | S. cerevisiae deletion strains, locus YMR223W, strain ubp8, stronger effect = lower value 0.988 | S. cerevisiae deletion strains, locus YMR307W, strain GAS1, stronger effect = lower value 1.02 | S. cerevisiae deletion strains, locus YNL067W, strain RPL9B, stronger effect = lower value 0.971 | S. cerevisiae deletion strains, locus YNL128W, strain TEP1, stronger effect = lower value 0.969 | S. cerevisiae deletion strains, locus YNL153C, strain GIM3, stronger effect = lower value 0.951 | S. cerevisiae deletion strains, locus YNL233W, strain BNI4, stronger effect = lower value 0.997 | S. cerevisiae deletion strains, locus YNL250W, strain rad50, stronger effect = lower value 0.988 | S. cerevisiae deletion strains, locus YNL271C, strain bni1, stronger effect = lower value 0.983 | S. cerevisiae deletion strains, locus YNL298W, strain CLA4, stronger effect = lower value 0.973 | S. cerevisiae deletion strains, locus YNL307C, strain MCK1, stronger effect = lower value 0.984 | S. cerevisiae deletion strains, locus YNR052C, strain pop2, stronger effect = lower value 0.981 | S. cerevisiae deletion strains, locus YOL012C, strain htz1 0.849 | S. cerevisiae deletion strains, locus YOL147C, strain pex11, stronger effect = lower value 0.99 | S. cerevisiae deletion strains, locus YOR061W, strain CKA2, stronger effect = lower value 0.968 | S. cerevisiae deletion strains, locus YOR069W, strain VPS5, stronger effect = lower value 0.996 | S. cerevisiae deletion strains, locus YOR136W, strain idh2, stronger effect = lower value 1.01 | S. cerevisiae deletion strains, locus YOR144C, strain elg1, stronger effect = lower value 0.978 | S. cerevisiae deletion strains, locus YOR184W, strain ser1, stronger effect = lower value 0.974 | S. cerevisiae deletion strains, locus YOR316C, strain cot1, stronger effect = lower value 0.976 | S. cerevisiae deletion strains, locus YPL055C, strain LGE1, stronger effect = lower value 1.01 | S. cerevisiae deletion strains, locus YPL241C, strain CIN2, stronger effect = lower value 0.992 | S. cerevisiae deletion strains, locus YPR119W, strain clb2, stronger effect = lower value 0.985 | S. cerevisiae deletion strains, locus YPR141C, strain kar3, stronger effect = lower value 0.984 | S. cerevisiae deletion strains, locus YPR163C, strain tif3, stronger effect = lower value 0.974 | S. cerevisiae deletion strains, locus YPR167C, strain met16, stronger effect = lower value 1 | S. cerevisiae deletion strains, strain wtn01, stronger effect = lower value 1.02 | S. cerevisiae strains, strain wild type, stronger effect = lower value 0.985
